According to PMC4552634, “A New Set of Chemical Starting Points with Plasmodium falciparum Transmission-Blocking Potential for Antimalarial Drug Discovery” (PLoS ONE, 2015):
Like-named read-outs stand apart in the source and are kept apart here. About 3,200 (25%) of roughly 13,000 compounds showed an effect of 50% or more. The list shows a part of the results.

Test system: P. falciparum stage V gametocytes
Design: BacTiter-Glo ATP luminescence viability of purified stage V gametocytes in 384-well plates, per cent inhibition versus DMSO
Conditions: 48 h, 5 µM, inhibitor

| SMILES | % Inhibition | % Inhibition (% Inhibition) |
| --- | --- | --- |
| Cc1cccc2nc(-c3ccc(-c4ccc(NC(=O)CN5CCN(C)CC5)cc4)s3)[nH]c12 [TCMDC-136987] | -6.57% | – |
| NS(=O)(=O)Cc1cccc(-c2ccnc3ccc(-c4cccc(S(N)(=O)=O)c4)cc23)c1 [TCMDC-134159] | 58.63% | – |
| COc1cccc(CN2CCC3(CC2)CN(C(=O)Nc2ccc(Cl)c(Cl)c2)C3)c1 [TCMDC-136484] | -4.115% | – |
| COc1cc(Nc2ccnc3cc(-c4ccccn4)ccc23)cc(OC)c1OC [TCMDC-138203] | 0.8769% | – |
| Cc1cc(N2CCN(C)CC2)nc2ccc(NC(=O)Cc3cccc(C(F)(F)F)c3)cc12 [TCMDC-123590] | 92.11% | – |
| Cc1[nH]c(C)c(-c2ccc(Oc3ccc([S+](C)[O-])cc3)cc2)c(=O)c1Br (stereo not drawn) [TCMDC-137400] | 34.54% | – |
| O=C(NCCN1CCC(c2ccncc2)CC1)c1cccc(Nc2nccc(Nc3ccc(Oc4ccccc4)cc3)n2)c1 [TCMDC-138607] | -52.85% | – |
| OC(CNCc1cccc(Oc2ccc(Cl)cc2)c1)c1cccc(C(F)(F)F)c1 (stereo not drawn) [TCMDC-140301] | -22.32% | – |
| NCc1ccc(CNCc2ccc(-c3ccc(-c4nc5ccc(F)cc5[nH]4)cc3)cc2)cc1 [TCMDC-132810] | 33.23% | – |
| N#CCc1ccc(Nc2nccc(Nc3ccc(Oc4ccccc4)cc3)n2)cc1 [TCMDC-138577] | 4.825% | – |
| O=C(N[C@@H](CC1CCCCC1)C(=O)NCCN1CCCCC1)c1ccc(O)c(-c2cccc(C(F)(F)F)c2)c1 [TCMDC-140818] | 37.36% | – |
| NC1=NC(c2ccccc2)(c2cccc(O)c2)C(=O)N1CCCc1ccccc1 (stereo not drawn) [TCMDC-132352] | – | -21.91% |
| COc1ccc2nccc([C@@H](O)CN3CCC(NCCOc4ccc(F)cc4[N+](=O)[O-])CC3)c2c1 [TCMDC-140659] | -1.987% | – |
| CN(C)CCn1c(=N)n(CC(O)c2ccc(Cl)c(Cl)c2)c2ccccc21 (stereo not drawn) [TCMDC-125810] | 59.92% | – |
| CC(C(=O)N1CCCC1)N1CCN(C(c2ccccc2)c2ccccc2)CC1 (stereo not drawn) [TCMDC-123562] | 15.58% | – |
| OC(CNCc1ccccc1Oc1ccccc1)c1cc(Br)cs1 (stereo not drawn) [TCMDC-141369] | 34.47% | – |
| CCCS(=O)(=O)c1nc(S(=O)(=O)c2ccc(Cl)cc2)c(N2CCCCC2)s1 [TCMDC-124768] | -49.43% | – |
| O=C(Nc1ccsc1)Nc1cccc(-c2cccc(-c3nc4ccc(C(F)(F)F)cc4[nH]3)c2)c1 [TCMDC-133214] | -52.37% | – |
| COc1ccc(N2CCN(CCCCNC(=O)c3ccc(NC(=O)c4ccc(Cl)cc4)cc3)CC2)c(C)c1 [TCMDC-138431] | -16.53% | – |
| NC(=O)c1ccc(NC(=O)CN(Cc2ccc(Cl)cc2)S(=O)(=O)c2ccccc2)cc1 [TCMDC-124454] | 35.94% | – |
| O=C(Nc1ccc(-c2cccc(-c3nc4ccc(C(F)(F)F)cc4[nH]3)c2)cc1)c1ccncc1 [TCMDC-136964] | -22.85% | – |

| SMILES | % Inhibition | % Inhibition (% Inhibition) |
| --- | --- | --- |
| Oc1c(Cl)cc(-c2ccccc2)cc1CNC1CCCCC1 [TCMDC-137170] | -21.36% | – |
| CCc1cn2c3c(cc(C(=O)N[C@@H](Cc4cccc(Cl)c4)[C@H](O)CNC4CC4)cc13)N(C)S(=O)(=O)CC2 [TCMDC-135648] | 29.4% | – |
| COc1cc(Nc2ncc3c(C)nc(-c4cccc(Nc5ccc(CN6CCS(=O)(=O)CC6)cc5)c4)n3n2)cc(OC)c1OC [TCMDC-136003] | 62.52% | – |
| CCCCCCC(C)c1cc(O)c2c(c1)OC(C)(C)C=C2c1ccncc1 (stereo not drawn) [TCMDC-131636] | -3.085% | – |
| O=C(Nc1cccc(N2CCC(NCc3cnn(-c4cccc(F)c4)c3)CC2)c1)c1ccncc1 [TCMDC-124666] | 1.522% | – |
| Cc1ccc2ncc(Cl)c(CCN3CCC(NCc4ccc5c(n4)NC(=O)CS5)CC3)c2n1 [TCMDC-141963] | 7.636% | – |
| CN1CCN(C(C(=O)NCc2cc(Cl)cc(Cl)c2)c2ccc(NC(=O)Nc3ccccc3)cc2)CC1 (stereo not drawn) [TCMDC-135287] | 18.98% | – |
| CCn1cc(C=C2Oc3c(ccc(O)c3CN3CCCCC3)C2=O)c2cc(OC)ccc21 [TCMDC-124887] | 12.33% | – |
| Cc1cc(N[C@@H](CC(C)C)C(=O)NCc2cccc(F)c2)nc(NCCc2ccccc2)n1 [TCMDC-134870] | 54.62% | – |
| Cc1cc(C)n(-c2nc(Nc3cccc(C(F)(F)F)c3)nc(-n3nc(C)cc3C)n2)n1 [TCMDC-125770] | 16.09% | – |
| Oc1cc(Nc2ccnc3ccc(I)cc23)c(F)cc1Cl [TCMDC-138500] | -12.42% | – |
| CCOC(=O)NCC(=O)Nc1cccc(-c2cccc(-c3nc4c(C)cccc4[nH]3)c2)c1 [TCMDC-137048] | -2.875% | – |
| O=C(Nc1cccc(-c2ccc(-c3nc4cc(C(F)(F)F)ccc4[nH]3)s2)c1)c1ccncc1 [TCMDC-136960] | -10.77% | – |
| Nc1nc(N)c2c(ccc3c2ccn3CCCF)n1 [TCMDC-138623] | 32.47% | – |
| Cc1cc(=O)c(-c2cccc(Oc3ccc(Cl)cc3)c2)c(C)[nH]1 [TCMDC-137415] | 52.21% | – |
| O=C(/C=C/c1ccc([N+](=O)[O-])cc1)N1CCC(NS(=O)(=O)c2cccc(C(F)(F)F)c2)CC1 [TCMDC-139443] | -15.57% | – |
| CCCCNC(=O)c1[nH]c2c(NC(=O)COc3ccccc3)cccc2c1-c1cccc(NC(=O)C(N)CO)c1 (stereo not drawn) [TCMDC-140060] | -98.74% | – |
| COc1ccc(-c2ccc3c(-c4ccc(F)cc4)cnc(N)c3c2)cn1 [TCMDC-134503] | 16.03% | – |
| CC(C)N1CCC(N(Cc2ccc(-c3ccc(Cl)cc3)cc2)C(=O)Cn2c(CCc3cccc(F)c3F)nc(=O)c3ccccc32)CC1 [TCMDC-141368] | 117.4% | – |
| Cc1cc(CNCCCCCCCNCc2ccc(-c3ccccc3)cc2)ccc1O [TCMDC-140415] | 101% | – |
| COc1ccc(-c2nc(-c3ccc([N+](=O)[O-])cc3)no2)cc1OC [TCMDC-125731] | 16.37% | – |
